# This is part of a sample that, as a whole, favours compounds with a hit. Of some 83,000 tested, about 20% had one in any assay.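 The test compound was applied at a single concentration to cells in 96-well plates for 48 hours, and percent growth was recorded.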 Unmarked numbers belong to inactive results. Activity calls are given as the source filed them. How the source made its calls: active means growth percent below 10; inactive means the rest.
# Legend:
# Assay in all cases: NCI-60 one-dose screen, 48 h (100 = growth as untreated, 0 = no growth, -100 = all killed)
# Conditions in all cases: 10 µM unless noted
# BT-549 breast = system: BT-549 breast
# MDA-MB-435 melanoma = system: MDA-MB-435 melanoma
# SW-620 colon = system: SW-620 colon
# MCF7 breast = system: MCF7 breast
# HCT-116 colon = system: HCT-116 colon
# HCC-2998 colon = system: HCC-2998 colon
# KM12 colon = system: KM12 colon
Compound,growth (BT-549 breast),growth (MDA-MB-435 melanoma),growth (SW-620 colon),growth (MCF7 breast),growth (HCT-116 colon),growth (HCC-2998 colon),growth (KM12 colon)
NC(=O)c1c(Nc2ccccc2)nn2cc(-c3nc4ccccc4s3)c(N)nc12,102%,102%,105%,81.4%,99.1%,97.3%,99.5%
Brc1ccc(-c2nc3ccccc3s2)cc1,101%,105%,94.5%,58.7%,89.4%,110%,97.3%
CN1CCN(Cc2ccc(NC(=O)c3ccc(C#Cc4c(N)ncc5ccc(F)cc45)cc3)cc2C(F)(F)F)CC1,27.7%,-92% (active),-52.5% (active),-77.3% (active),-95.4% (active),-82.9% (active),-75.5% (active)
c1ccc(C(=NNc2nc3ccccc3o2)c2ccccn2)nc1,18.7%,25.2%,29.7%,6.93% (active),4.99% (active),44.3%,24.6%
CCOC(=O)c1ccc2n1CCCc1cnc(NC(C)=O)nc1-2,104%,102%,106%,101%,107%,122%,109%
CC(C)OC(=O)[C@H](C)N[P@@](=O)(OC[C@@]1(C)O[C@@H](n2cc(F)c(N)nc2=O)C[C@@H]1O[P@](=O)(N[C@@H](C)C(=O)OC(C)C)Oc1ccccc1)Oc1ccccc1,75.9%,86.6%,61.1%,50.3%,88.2%,46.7%,76%
CC/C(=N\Nc1nc2ccccc2n1C)c1ccccn1,21%,18.9%,30%,8.78% (active),11.7%,32.3%,18.5%
CCN(CC)CCCNc1c2ccc(Cl)cc2nc2ccc(OC)cc12,-20.4% (active),-90.5% (active),3.44% (active),-16.4% (active),-4.77% (active),-68.1% (active),0.483% (active)
COC(=O)c1ccc2[nH]c(O)c(C(=Nc3ccc(N(C)C(=O)CN4CCN(C)CC4)cc3)c3ccc(CCO)cc3)c2c1,20.6%,60.8%,27.9%,26.3%,9.37% (active),53.2%,18.5%
CCC(C)C1NC(=O)C(CC(C)C)NC(=O)C(C)NC(=O)C(C(C)C)NC(=O)C(CCCCN)NC(=O)C(CC(C)C)NC(=O)C(C(C)C)NC(=O)[C@H](C)NC(=O)C(C(C)CC)NC(=O)C(CCCN=C(N)N)NC(=O)C(CCCCN)NC(=O)C(CCCN=C(N)N)NC(=O)C(CCCCN)NC(=O)C([C@H](C)CC)NC(=O)C(CCCCN)NC1=O (stereo partly drawn),14.4%,11.2%,19.6%,20.5%,–,16.7%,-6.4% (active)
Cc1c([C@H](C(Cl)Cl)[C@H](O)[C@H]2C[C@H](C)C(=O)O2)ccc2c1C(=O)[C@H]1[C@H]2C[C@@H](Br)[C@@]23O[C@@H](CO[C@H]2O)CC13C (stereo partly drawn),37.6%,-40% (active),14.6%,–,15.1%,8.99% (active),2.99% (active)
C=C(C)[C@@H]1CC[C@]2(COC(=O)c3ccccc3C(=O)O)CC[C@]3(C)[C@H](CC[C@@H]4[C@@]5(C)CCCNC(C)(C)[C@@H]5CC[C@]43C)[C@@H]12,72.6%,60.9%,70.5%,26.3%,32.2%,72.1%,51.9%
Cc1nc2c(nnn2-c2ccccc2)c2nc(-c3ccccc3)oc(=O)c12,105%,111%,109%,92.3%,–,116%,118%
Cc1ncc(C(=O)Nc2ccc(CN3CCN(C)CC3)c(C(F)(F)F)c2)cc1C#Cc1c(N)ncc2ccccc12,-96.4% (active),-92.3% (active),-60.6% (active),-71.7% (active),-88.2% (active),-89.6% (active),-68.1% (active)
CC(=O)Nc1ccc(C(=O)/C=C/c2ccc(N(C)C)cc2)cc1,101%,98.1%,110%,78.3%,102%,102%,97.7%
COC(c1ccccc1)C(Br)C(=O)c1ccccc1 (stereo not drawn),92.4%,96.3%,125%,98.5%,–,–,114%
O=C(NCCCl)Nc1nccnc1OCc1ccc(F)cc1,88.8%,107%,103%,85.1%,104%,113%,107%
O=C1CSC(c2ccccc2Cl)N1c1nnc(-c2ccncc2)o1 (stereo not drawn),116%,99.6%,99.6%,–,85.5%,97.9%,105%
COc1ccccc1C(=O)Nc1cccc(-c2cc(=O)c3c(OC)c(OC)c(OC)cc3o2)c1,45.9%,43.5%,63.4%,53.4%,–,67.8%,38.4%
COC(=O)c1ccc2[nH]c(O)c(C(=Nc3ccc(N(C)C(=O)CN4CCN(C)CC4)cc3)c3cccc(OC)c3)c2c1,11.2%,31.8%,2.03% (active),6.86% (active),-5.68% (active),20.3%,4.88% (active)
CC(C)(C)OC(=O)N1C/C(=C\c2ccccc2)C(=O)/C(=C/c2ccccc2)C1,91.5%,102%,93.7%,78.1%,80.7%,103%,108%
Cc1cc2cn3c4ccc(O)cc4[nH]c(=O)c3c2cc1C,–,0.693% (active),-100% (active),-57.2% (active),-100% (active),24.1%,-36.9% (active)
COc1cccc(-c2cc(-c3cc4ccccc4oc3=O)nc(N)n2)c1,–,119%,103%,70%,95.1%,–,95.4%
COc1cc2oc(-c3ccc(NC(=O)c4ccccc4)cc3)cc(=O)c2c(OC)c1OC,75.6%,95%,93.2%,75%,91.3%,89.8%,90.6%
